Screens from PubChem BioAssay.
Only some compounds are listed: those with a hit (about 7.8% of all), similar ones and a draw of the others.
Shh pathway inh – Sonic Hedgehog pathway inhibition. inhibition, % (test concentration not listed). Shh-LIGHT2 Gli-luciferase reporter, 30 h. hit rate 2.1% among 22,000;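 active means mean inhibition across valid replicates above about 65%, limit read from the data; inconclusive means mean under the limit, yet half or more replicates past it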;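 further: pathway switched on by Shh-conditioned medium diluted 1 in 25 in low serum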
NOMO-1 viab – STK33 inhibitor candidate reducing NOMO-1 cell viability | NOMO-1 AML viability, CellTiter-Glo luminescence, 72 h | inhibition, % (no concentration beside the values) | hit rate 7.5% among 37,000 | AID 2330; in the data active means inhibition above about 80%; inconclusive means no clear call, values can overlap the other calls
MITF inh – inhibitors of MITF; TRPM1 promoter luciferase, luminescence, 24 h; inhibition, % (test concentration not listed); hit rate 0.28% among 37,000; in the data active means inhibition above about 85%; inconclusive means no clear call, values can overlap the other calls; inactive means below about 68%;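 further: human melanocyte line stably carrying TRPM1 promoter luciferase reporter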
A number is an active result; 0 = inactive; ? = inconclusive; - = no result shown.

SMILES | Shh pathway inh | NOMO-1 viab | MITF inh
N#Cc1c(NC(=O)Cn2cnc3scc(-c4ccccc4)c3c2=O)sc2c1CCC2 | - | 0 | 0
CC(C)CC1NC(=O)C2CCCN2C1=O (stereo unspecified) | 0 | 0 | 0
COc1ccc(S(=O)(=O)Nc2ccc3c(c2)CC(=O)N([C@@H](C)CO)C[C@H](C)[C@@H](CN(C)Cc2ccc(C(F)(F)F)cc2)O3)cc1 | 0 | 112.5 | 0
Cc1c(NC(=S)NCCc2c[nH]c3ccccc23)c(=O)n(-c2ccccc2)n1C | - | 0 | 0
Cc1cc(O)c2c(c1)C(=O)C13C(C2=O)C(=O)C2C(O)C1C1C(O)C3C(=O)C3C(=O)c4c(O)cc(C)cc4C(=O)C321 (stereo unspecified) | 0 | 110 | 0
COC(=O)c1cccc(NC(=O)CN(c2cccc(F)c2)S(C)(=O)=O)c1C | - | 98 | 0
COc1cccc(C2CC(C(F)(F)F)n3ncc(C(=O)NCc4cccnc4)c3N2)c1 (stereo unspecified) | - | 0 | 0
Nc1nnc(SCC(=O)Nc2ccc(I)cc2)s1 | - | 0 | 0
CC(Sc1ncnc2nc[nH]c12)c1ccccc1Cl (stereo unspecified) | 0 | 0 | 0
COc1ccc(OC)c(NC(=O)COc2ccc3c(C)cc(=O)oc3c2)c1 | - | 0 | 0
C[C@@H]1CN([C@@H](C)CO)C(=O)c2cc(NC(=O)CCCCCC(=O)Nc3ccccc3N)ccc2O[C@@H]1CN(C)Cc1ccc(-c2ccccc2)cc1 | - | 0 | 0
C[C@@H]1CN([C@H](C)CO)C(=O)c2cccc(NC(=O)Nc3ccc(C(F)(F)F)cc3)c2O[C@H]1CN(C)C(=O)Nc1ccc2c(c1)OCO2 | 0 | 116 | 0
COc1ccc(-n2c(CSc3nnc(-c4ccc(OC)c(OC)c4)n3-c3ccccc3)n[nH]c2=S)cc1 | - | 0 | 0
COc1ccc2c(c1)c(=O)oc1cc(OCC(=O)Nc3cc(C)cc(C)c3)ccc12 | - | 93.8 | 0
C[C@H]1CN([C@@H](C)CO)C(=O)Cc2cc(NC(=O)CCCCCC(=O)Nc3ccccc3N)ccc2O[C@@H]1CN(C)Cc1ccc(C(F)(F)F)cc1 | - | 106 | 0
Cc1nnc(SCC(=O)Nc2cccc([N+](=O)[O-])c2)s1 | - | 0 | 0
C[C@H](CO)N1C[C@H](C)[C@@H](CN(C)C(=O)Nc2ccccc2)Oc2c(NC(=O)c3nc4ccccc4s3)cccc2C1=O | ? | 0 | 0
Cc1cccc(NC(=O)C2Sc3nnc(-c4ccccc4)n3NC2c2ccccc2)c1 (stereo unspecified) | 0 | 0 | 0
C[C@H](CO)N1C[C@H](C)[C@@H](CN(C)Cc2ccc3c(c2)OCO3)Oc2ccc(NC(=O)CCCCCC(=O)Nc3ccccc3N)cc2C1=O | - | 0 | 0
COc1cc(-c2nnc(SCC(=O)c3ccc(Cl)cc3)n2C)cc(OC)c1OC | - | 0 | 0
Cc1nn(C(C)C(=O)Nc2cc(C(F)(F)F)ccc2Cl)c(C)c1[N+](=O)[O-] (stereo unspecified) | - | 0 | 0
COc1ccc(C(=O)CC2(O)C(=O)N(Cc3ccc(Cl)c(Cl)c3)c3ccccc32)cc1OC (stereo unspecified) | - | 0 | 0
Cc1nn(CC(O)COc2ccc3ccccc3c2)c(C)c1Br (stereo unspecified) | - | 0 | 0
C[C@@H]1CN([C@H](C)CO)C(=O)Cc2cc(NS(=O)(=O)c3ccc(F)cc3)ccc2O[C@H]1CN(C)Cc1ccc(-c2ccccc2)cc1 | 0 | 89 | 0
CC(=O)OC/C=C(\CO)CC/C=C(\C)CC/C=C(\CC/C=C(\C)COC(C)=O)C(=O)O | 0 | - | -
SMILES | Shh pathway inh | NOMO-1 viab | MITF inh
O=C(CC1(O)C(=O)N(Cc2ccc(Cl)cc2)c2ccc(Cl)cc21)c1ccc2c(c1)OCCO2 (stereo unspecified) | - | 129 | 0
Cc1ccc(OCC(=O)Nc2cc(-c3nc4ccc(C)cc4o3)ccc2Cl)c(C)c1 | - | 0 | 0
C[C@@H]1CN([C@@H](C)CO)C(=O)Cc2cc(NS(=O)(=O)c3ccc(Cl)cc3)ccc2O[C@@H]1CN(C)CC1CCCCC1 | 0 | 102 | 0
CC(=O)N1c2ccccc2C(C)(c2ccccc2)CC1(C)C (stereo unspecified) | 0 | ? | 0
Clc1ccc(C2=NN=C(N3CCCC3)SC2)cc1 | - | 99 | 0
C[C@@H]1CN([C@H](C)CO)C(=O)c2cccc(NC(=O)Nc3ccc4c(c3)OCO4)c2O[C@H]1CN(C)C(=O)Nc1ccc2c(c1)OCO2 | 0 | 0 | 0
OC[C@H]1O[C@@H](n2cnc3c(NCc4ccco4)ncnc32)[C@H](O)[C@@H]1O | 97.8 | 107.7 | 0
C[C@@H]1CN([C@H](C)CO)C(=O)c2cccc(NS(=O)(=O)c3ccc(Cl)cc3)c2O[C@H]1CN(C)Cc1ccc(Oc2ccccc2)cc1 | 0 | 0 | 0
O=C(COc1ccc([N+](=O)[O-])cc1)Nc1ccc2oc(-c3cc(F)c(F)cc3Cl)nc2c1 | - | 0 | 0
CCN1/C(=C/C2=CC(=O)CC(C)(C)C2)Sc2ccccc21 | 82 | 113 | 0
Cc1ccc(C(C)C)cc1OCC(O)Cn1c(C)nc2ccccc21 (stereo unspecified) | - | 105.5 | 0
CCC(Sc1nc(C)cc(C)n1)C(=O)Nc1ccc(-c2nc3ccc(C)cc3s2)cc1 (stereo unspecified) | - | 0 | 0
C[C@@H]1CN([C@H](C)CO)C(=O)Cc2cc(NC(=O)CCCCCC(=O)Nc3ccccc3N)ccc2O[C@H]1CN(C)CC1CC1 | - | 0 | 0
CCOC(=O)c1c(NC(=O)c2cccc(S(=O)(=O)N3CCCCCC3)c2)sc2c1CCC2 | - | 0 | 0
O=C(CC1(O)C(=O)Nc2ccc([N+](=O)[O-])cc21)c1ccccc1 (stereo unspecified) | - | 0 | 0
C=C[C@@]12COC(=O)C(=C)[C@@H]1[C@@H](O)[C@H](C(=C)C(=O)OC)[C@@H](O)C2 | 0 | 83 | 0
FC(F)(F)c1ccc(-c2n[nH]c(=S)s2)nc1 | 0 | 0 | 0
O=C(Nc1ccccc1)c1cc([N+](=O)[O-])ccc1NCc1cccnc1 | - | 0 | 0
C[C@H](CO)N1C[C@H](C)[C@@H](CN(C)Cc2ccc3c(c2)OCO3)Oc2c(NC(=O)Nc3cccc4ccccc34)cccc2C1=O | 0 | ? | 0
CC(=O)OC1/C=C(/C(=O)O)CC/C=C(/C)C(=O)/C=C\C1(C)C (stereo unspecified) | 65 | 120 | 0
O=C(c1ccccc1)C(c1ccccc1)n1nnc2ccccc21 (stereo unspecified) | - | 0 | 0
C[C@@H]1CN([C@@H](C)CO)C(=O)c2cc(NS(=O)(=O)c3ccccc3)ccc2O[C@H]1CN(C)Cc1ccc(C(=O)Nc2ccccc2N)cc1 | - | 0 | 0
Cc1ccc(Cc2nn3c(C(=O)c4cccs4)nn(-c4ccc(Cl)cc4)c3nc2=O)cc1 | 67 | 0 | 0
Cc1ccc(NC(=O)CSc2nc3sc4c(c3c(=O)n2-c2ccccc2)CCC4)c(C)c1 | - | 0 | 0
COc1ccc(C2(CNC(=O)c3ccc(OC)c([N+](=O)[O-])c3)CCCC2)cc1OC | - | 0 | 0
CC(=O)Nc1ccc(Br)cc1-c1nc2ccccc2nc1OCc1cccc(Cl)c1 | - | 0 | 0
